Laboratory results: PubChem BioAssay (NCI)
This is part of a sample that, as a whole, favours compounds with a hit. Of some 83,000 tested, about 20% had one in any assay.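 Each cell line was grown in a 96-well plate and treated with one concentration of compound for 48 hours. Values below 10 were considered active.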 Active and inactive are the calls of the source.

Test system: MDA-MB-468 breast
Experiment: NCI-60 one-dose screen, 48 h (100 = growth as untreated, 0 = no growth, -100 = all killed)
Conditions: 10 µM unless noted

Which growth does the source give for `CC1=CC(=O)CCC12CCOC2=O` (stereo not given) here?
Its growth is 105% (inactive).

`CN(C)C(=O)Oc1ccccc1-c1ccccc1` was tested. Which growth did it give?
The growth was 99.7% (inactive).

`C[C@]12CCc3sc(NCCc4ccccc4)nc3C1=CC[C@@H]1[C@@H]2CC[C@]2(C)C(=O)CC[C@@H]12` was tested. Which growth did it give?
Its growth is 32.9% (inactive).

For `CCC(C)(C)O`, which growth is on record?
The growth was 104% (inactive).

For `COC(=O)[C@@H](C)C[C@H](Cc1ccccc1)NC(=O)c1nc([C@@H](C[C@H](C(C)C)N(C)C(=O)[C@@H](NC(=O)[C@H]2CCCCN2C)C(C)C)OC(C)=O)sc1C`, which growth is on record?
Its growth is 53.2% (inactive).

`COc1ccc(/C=C\c2cc(OC)c(OC)c(OC)c2)c(NS(=O)(=O)c2ccc(F)cc2)c1O` was tested. Which growth did it give?
The growth was 15.9% (inactive).

With `CCCCNCCc1ccccn1` as the compound, how does the growth read?
Its growth is 117% (inactive).

With `CC[C@H](C)[C@H](NC(=O)c1cccn1C)C(=O)N(C)[C@H](C[C@@H](OC(C)=O)c1nc(C(=O)N[C@@H](Cc2ccccc2)C[C@H](C)C(=O)OC)cs1)C(C)C` as the compound, how does the growth read?
The growth was 25.9% (inactive).

Which growth does the source give for `CC1(C)CN=C(NN=C(/C=C/c2ccc(C(F)(F)F)cc2)/C=C/c2ccc(C(F)(F)F)cc2)NC1` here?
The growth was -84% (active).

For `CCOc1ccc(C(O)CN(C)Cc2ccccc2)cc1Cl` (stereo not given), which growth is on record?
The growth was 100% (inactive).

Which growth does the source give for `Clc1cccc(Cl)c1Cl` here?
Its growth is 107% (inactive).

For `COP(=O)(OC)C(O)c1ccc(Cl)cc1` (stereo not given), which growth is on record?
Its growth is 108% (inactive).

Which growth does the source give for `[Cl][Hg][c]1ccc2ccccc2c1` here?
Its growth is -83.2% (active).

How did the growth turn out when `CCOC(=O)CCC(NC(=O)C(Cc1ccc(N(CCCl)CCCl)cc1)NC=O)C(=O)OCC` (stereo not given) was run?
Its growth is -89.3% (active).

With `CCOc1cc(/C=N\Nc2nnc(C)n2N)c(C)cc1N(CCCl)CCCl` as the compound, how does the growth read?
Its growth is -21.1% (active).
